Data published in PubChem BioAssay AID1159580 (chemical genetic matrix, 2015).
Values joined by “and” are separate entries in the source; they are usually repeats but may differ in a detail not shown here. Equal entries are not always repeated. The whole screen tested about 5,500 compounds, of which about 2,000 (36%) were called active. Inconclusive results (about 18%) are left out. Rule as the data show it: active = normalized growth mostly below about 0.91 (no sharp cut-off); inconclusive = no clear call, values can overlap the other calls; inactive = mostly above about 0.92. This is one part of the list. More than one record can exist for a structure, and the calls need not agree.

Assay: chemical genetic growth profiling, strain panel (AID 1159580);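 also: tested at 20 µM; growth read once vehicle control cultures reached saturation at 30 °C; 1 = growth at the plate median or of vehicle wells; lower values mean less growth of the strain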
Conditions: S. cerevisiae deletion strains, growth OD

Measured: normalized growth

Fc1ccc(C(c2ccc(F)cc2)N2CCN(C/C=C/c3ccccc3)CC2)cc1
inactive: locus YAL013W, strain DEP1, stronger effect = lower value 0.996 and 0.961 | locus YAL040C, strain CLN3, stronger effect = lower value 1.02 | locus YBR021W, strain FUR4, stronger effect = lower value 0.978 | locus YBR229C, strain ROT2, stronger effect = lower value 0.989 | locus YCL029C, strain bik1, stronger effect = lower value 0.945 | locus YCL061C, strain MRC1 (second series), stronger effect = lower value 0.96 | locus YDL035C, strain GPR1, stronger effect = lower value 0.976 | locus YDL074C, strain BRE1, stronger effect = lower value 0.904 | locus YDL101C, strain DUN1, stronger effect = lower value 0.973 | locus YDL134C, strain PPH21, stronger effect = lower value 0.993 | locus YDL185W, strain tfp1, stronger effect = lower value 0.966 | locus YDL192W, strain arf1, stronger effect = lower value 0.973 | locus YDR101C, strain arx1, stronger effect = lower value 0.967 | locus YDR137W, strain rgp1, stronger effect = lower value 1.01 | locus YDR162C, strain NBP2, stronger effect = lower value 0.966 | locus YDR195W, strain ref2 1.05 | locus YDR318W, strain mcm21, stronger effect = lower value 0.951 | locus YDR363W, strain ESC2, stronger effect = lower value 0.922 | locus YDR502C, strain sam2, stronger effect = lower value 0.988 | locus YEL061C, strain CIN8, stronger effect = lower value 0.991 | locus YER110C, stronger effect = lower value 0.974 | locus YER155C, strain BEM2, stronger effect = lower value 1.01 | locus YER167W, strain BCK2, stronger effect = lower value 1.01 | locus YGL078C, strain dbp3, stronger effect = lower value 0.994 | locus YGL086W, strain mad1, stronger effect = lower value 0.999 | locus YGL167C, strain pmr1, stronger effect = lower value 1.01 | locus YGL248W, strain PDE1, stronger effect = lower value 0.99 | locus YGR078C, strain PAC10, stronger effect = lower value 0.976 | locus YGR135W, strain pre9, stronger effect = lower value 0.942 | locus YGR252W, strain gcn5, stronger effect = lower value 1.07 | locus YHR030C, strain SLT2, stronger effect = lower value 0.994 and 0.988 | locus YHR079C, strain IRE1 (second series), stronger effect = lower value 0.972 | locus YHR079C, strain IRE1, stronger effect = lower value 0.991 | locus YHR094C, strain hxt1, stronger effect = lower value 0.977 | locus YHR129C, strain ARP1, stronger effect = lower value 0.992 | locus YHR200W, strain rpn10, stronger effect = lower value 0.973 | locus YIL066C, strain RNR3, stronger effect = lower value 0.965 | locus YIL125W, strain kgd1, stronger effect = lower value 0.986 | locus YIR030C, strain dcg1, stronger effect = lower value 0.98 | locus YJL095W, strain BCK1, stronger effect = lower value 0.918 and 0.981 | locus YJL134W, strain LCB3, stronger effect = lower value 0.983 | locus YJL168C, strain set2, stronger effect = lower value 0.977 | locus YJL187C, strain SWE1 (second series), stronger effect = lower value 0.946 | locus YJR043C, strain POL32, stronger effect = lower value 0.983 | locus YJR066W, strain TOR1, stronger effect = lower value 0.928
0.919 (inactive) and 0.24 (active): locus YGR229C, strain SMI1, stronger effect = lower value
active: locus YAL021C, strain ccr4, stronger effect = lower value 0.625 | locus YAL026C, strain drs2, stronger effect = lower value 0.0836 | locus YAL030W, strain snc1, stronger effect = lower value 0.293 | locus YBL061C, strain skt5, stronger effect = lower value 0.214 | locus YBR009C, strain hhf1, stronger effect = lower value 0.263 | locus YBR023C, strain chs3, stronger effect = lower value 0.22 | locus YBR171W, strain sec66, stronger effect = lower value 0.662 | locus YBR231C, strain swc5, stronger effect = lower value 0.147 | locus YBR279W, strain paf1, stronger effect = lower value 0.488 | locus YCL011C, strain gbp2, stronger effect = lower value 0.221 | locus YCL016C, strain dcc1, stronger effect = lower value 0.234 | locus YCL069W, strain vba3, stronger effect = lower value 0.18 | locus YCR088W, strain abp1, stronger effect = lower value 0.374 | locus YDL005C, strain med2, stronger effect = lower value 0.263 | locus YDL040C, strain nat1, stronger effect = lower value 0.666 | locus YDR001C, strain nth1, stronger effect = lower value 0.442 | locus YDR069C, strain doa4, stronger effect = lower value 0.479 | locus YDR159W, strain sac3, stronger effect = lower value 0.15 | locus YDR297W, strain sur2, stronger effect = lower value 0.322 | locus YDR334W, strain swr1, stronger effect = lower value 0.208 | locus YDR335W, strain msn5, stronger effect = lower value 0.368 | locus YDR388W, stronger effect = lower value 0.88 | locus YDR392W, strain spt3, stronger effect = lower value 0.104 | locus YEL003W, strain gim4, stronger effect = lower value 0.326 | locus YEL037C, strain rad23, stronger effect = lower value 0.215 | locus YEL061C, strain CIN8 (second series), stronger effect = lower value 0.229 | locus YER015W, strain faa2, stronger effect = lower value 0.346 | locus YER016W, strain bim1, stronger effect = lower value 0.715 | locus YER111C, strain swi4, stronger effect = lower value 0.663 | locus YER155C, strain BEM2 (second series), stronger effect = lower value 0.736 | locus YFR010W, strain ubp6, stronger effect = lower value 0.297 | locus YGL173C, strain kem1, stronger effect = lower value 0.794 | locus YGL227W, strain vid30, stronger effect = lower value 0.243 | locus YGL240W, strain doc1, stronger effect = lower value 0.819 | locus YGL253W, strain hxk2, stronger effect = lower value 0.0972 | locus YHR013C, strain ard1, stronger effect = lower value 0.149 | locus YHR027C, strain rpn1, stronger effect = lower value 0.556 | locus YHR142W, strain chs7, stronger effect = lower value 0.127 | locus YIL073C, strain SPO22, stronger effect = lower value 1.52 [resistant] | locus YJL092W, strain hpr5, stronger effect = lower value 0.282 | locus YJL095W, strain BCK1 (second series), stronger effect = lower value 0.0776 | locus YJL115W, strain asf1, stronger effect = lower value 0.435 | locus YJL129C, strain trk1, stronger effect = lower value 0.215 | locus YJL154C, strain vps35, stronger effect = lower value 0.686 | locus YJL164C, strain tpk1, stronger effect = lower value 0.176 | locus YJL166W, strain qcr8, stronger effect = lower value 0.19 | locus YJL187C, strain SWE1, stronger effect = lower value 0.231
0.985 (inactive) and 0.925 (active): locus YDR150W, strain NUM1, stronger effect = lower value
